Bioassay records from PubChem BioAssay.
Shown are actives, neighbours in structure and some others; about 1.6% of the full set was active somewhere.
KCNQ2 block: inhibitors of rat KCNQ2 potassium channel | CHO-K1 KCNQ2, FluxOR thallium flux, 20 min; active compounds read low | B-score at 10 µM | hit rate 1.1% among 310,000;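 active = fluorescence ratio B-score at most minus 3 library SDs, with starting brightness B-score within 2 library SDs, cut at about -5.5 in these data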
Target sequence (O88943 whole entry, looked up): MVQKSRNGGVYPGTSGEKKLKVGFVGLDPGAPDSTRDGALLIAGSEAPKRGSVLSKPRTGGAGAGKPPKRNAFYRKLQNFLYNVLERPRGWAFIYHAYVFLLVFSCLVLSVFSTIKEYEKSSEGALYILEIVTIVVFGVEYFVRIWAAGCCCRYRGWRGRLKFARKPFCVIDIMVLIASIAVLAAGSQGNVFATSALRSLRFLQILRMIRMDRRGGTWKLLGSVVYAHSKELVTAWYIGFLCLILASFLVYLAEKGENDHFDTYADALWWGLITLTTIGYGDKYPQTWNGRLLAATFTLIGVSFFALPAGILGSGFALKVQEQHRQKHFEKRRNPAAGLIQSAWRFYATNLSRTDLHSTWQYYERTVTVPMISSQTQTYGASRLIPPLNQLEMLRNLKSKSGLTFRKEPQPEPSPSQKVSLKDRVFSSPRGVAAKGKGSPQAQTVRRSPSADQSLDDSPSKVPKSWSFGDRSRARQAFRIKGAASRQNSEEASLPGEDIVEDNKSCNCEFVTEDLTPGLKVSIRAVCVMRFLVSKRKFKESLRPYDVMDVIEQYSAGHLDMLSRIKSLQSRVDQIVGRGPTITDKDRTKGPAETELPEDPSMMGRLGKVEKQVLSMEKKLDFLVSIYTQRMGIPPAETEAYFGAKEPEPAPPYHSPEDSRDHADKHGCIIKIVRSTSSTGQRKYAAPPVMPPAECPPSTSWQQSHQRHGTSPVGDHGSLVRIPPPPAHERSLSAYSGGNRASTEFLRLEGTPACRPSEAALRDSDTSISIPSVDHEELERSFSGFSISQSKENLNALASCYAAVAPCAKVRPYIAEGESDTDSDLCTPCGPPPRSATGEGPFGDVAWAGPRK
KCNQ2 pot: potentiators of rat KCNQ2 potassium channel | O88943 | B-score at 10 µM | hit rate 0.54% among 310,000 | CHO-K1 KCNQ2, FluxOR thallium flux fluorescence; active compounds read high;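 active = fluorescence ratio B-score at least 3 SD of library B-scores, with initial fluorescence B-score within 3 of them, cut at about 5.3 in these data; same plate scores as AID 2156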;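 note: B-score of peak minus minimum over baseline fluorescence ratio after K+ and Tl+ stimulus; positive B-score means potentiation of KCNQ2 with more thallium influx and brighter signal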
Of the large screens only hits and unclear results are named; the others gave an inactive call.

O=C(CSc1ncnc2scc(-c3ccccc3)c12)N1CCN(c2ccccc2F)CC1	KCNQ2 block -6.2
CCOC(=O)C1=C(N)Oc2ccc3ccccc3c2C1c1ccc(O)cc1 (configuration not stated)	KCNQ2 block -6.53
CC(=O)c1cccc(Nc2c3c(nc4ccccc24)CCC3)c1	none (no result: KCNQ2 pot)
Clc1cc(Br)ccc1OCCCNCc1ccccc1	none (no result: KCNQ2 pot)
C/C(=N\Nc1ccc(C(=O)O)cc1)c1ccc2c(c1)Nc1ccccc1S2	KCNQ2 pot 5.3
COc1ccc(C(=O)CCN2CCN(c3ccccc3OC)CC2)cc1	none (no result: KCNQ2 pot)
O=C1c2ccccc2C(Nc2ccc(Cl)cn2)N1c1ccccn1 (configuration not stated)	KCNQ2 block -6.6
CC(C)c1ccc(OCC(=O)N(c2ccccn2)C2CCCCC2)cc1	none (no result: KCNQ2 pot)
CN(Cc1ccsc1)C(=O)CCc1nnc(CCCc2ccccc2)o1	none (no result: KCNQ2 pot)
COc1ccc(CCNC(=O)Cc2ccc(OCc3ccccc3)c(OC)c2[N+](=O)[O-])cc1OCc1ccccc1	KCNQ2 block -7.7
COc1ccc(CCNC(=O)COc2coc(CN3c4ccccc4CC3C)cc2=O)cc1OC (configuration not stated)	none (no result: KCNQ2 pot)
COP(=O)(OC)c1nc(-c2cccc3ccccc23)oc1N1CCCCC1	none (no result: KCNQ2 pot)
O=c1cc(-c2ccccc2)[nH]n1-c1nc2ccccc2s1	none
CN1CCN(c2nc(-c3cccnc3)nc3ccccc23)CC1	none
COc1ccc(CNC(=O)C(c2ccco2)N(C(=O)c2ccccn2)c2ccccc2)cc1 (configuration not stated)	none
C=CCn1c(CSCc2ccc(Cl)cc2)nnc1SCC(=O)NCc1ccccc1	KCNQ2 block -6.5
CCSc1nnc(NC(=O)CSC2=NCCS2)s1	none (no result: KCNQ2 pot)
O=C(/C=C/c1ccccc1)C1C(=O)c2ccccc2C1=O	KCNQ2 pot 5.8
COc1ccccc1CNC(=O)COC(=O)c1n[nH]c2ccccc12	KCNQ2 block -5.9
Cc1cccc(/C=C/c2onc(C)c2S(=O)(=O)N2CCC(C(=O)N3CCCCCC3)CC2)c1	KCNQ2 block -5.99
CN(C)CCNc1ncnc2c1sc1nc(-c3ccccc3)c3c(c12)CCCC3	KCNQ2 block -7.8
COCCCNC(=O)c1cn(CC(C)C)c(=O)c2c1c1ccccc1n2C	none
CCOc1ccccc1NC(=O)c1cc(CC(C)C)oc1C	KCNQ2 block -6.2
O=c1c2c(-c3cccs3)csc2ncn1-c1ccc(Br)cc1	none (no result: KCNQ2 pot)
COc1ccc(C(CCNCc2ccc(F)cc2)c2ccc(F)cc2)cc1 (configuration not stated)	KCNQ2 block -7.2
COc1cc(C)nc(N(Cc2ccccc2)S(=O)(=O)c2ccccc2)n1	none (no result: KCNQ2 pot)
CC(C)(C)N/N=C1\CC(c2ccccc2)Oc2ccccc21 (configuration not stated)	KCNQ2 block -7.2
C=CCn1c(SCC(C)=O)nc2scc(-c3ccco3)c2c1=O	none (no result: KCNQ2 pot)
COc1ccc(CCNC2CC(=O)N(N(C)C)C2=O)cc1OC (configuration not stated)	none
O=c1c2ccccc2nc(SCc2nnc(-c3ccccc3)o2)n1-c1ccc(F)cc1F	KCNQ2 block -6.43
O=C(O)c1cccc(NC(=O)c2ccc3c(c2)C(=O)N(CC2CCCO2)C3=O)c1 (configuration not stated)	none (no result: KCNQ2 pot)
COc1cccc(/C=N/n2c(-c3cc(C)[nH]n3)n[nH]c2=S)c1OC	none (no result: KCNQ2 pot)
CCOc1ccc2nc(/N=C/c3c(C)[nH]n(-c4ccccc4)c3=O)sc2c1	KCNQ2 pot 20.2
N#CC(c1cccc(Cl)c1)c1ccc2c(C(F)(F)F)cc(C(F)(F)F)nc2n1 (configuration not stated)	KCNQ2 pot 15
O=C(O)c1ccc2c3c(cccc13)C(=O)N(c1ccccc1)C2=O	none (no result: KCNQ2 pot)
CC(C)N1CC(C(=O)Nc2ccc(Cl)c(Cl)c2)CC1=O (configuration not stated)	none
Cc1ccc(OCC(=O)N2CCOCC2)cc1C	none (no result: KCNQ2 pot)
O=C(NNC(=S)NC(=O)c1sc2ccccc2c1Cl)c1ccc(Cl)cc1	KCNQ2 pot 13
Cn1cc(Cl)c(C(=O)OCC(=O)Nc2ccccc2)n1	none
CCOc1cc(CNc2ncc(-c3ccc(OC)cc3)n2C)ccc1O	none
CCCn1c(Oc2ccccc2)nc2c1c(=O)n(C)c(=O)n2C	none
CCN1CCN(CCNC(=O)c2ccc(/C=C3/Sc4ccccc4N(Cc4cccc(Cl)c4)C3=O)cc2)CC1	none (no result: KCNQ2 pot)
O=C(O)Cc1ccc(O)c(O)c1	none (no result: KCNQ2 pot)
CCN(CC)CCNc1nc(C(F)(F)F)nc2c1nnn2Cc1ccccc1	none
CCOc1ccc(NC(=O)C(=O)NCc2ccncc2)cc1	none
C=CCN1C(=O)c2ccccc2NC1c1ccc(Br)s1 (configuration not stated)	none
O=C(Nn1c(-c2ccccc2)nc2ccccc2c1=O)c1cccs1	none (no result: KCNQ2 pot)
